This test deals with VDR:RXRa (NR concentration 270 nM, RXRa partner concentration 90 nM). The test is described as follows: PBM binding z-score (relative to random genomic background probes); higher = stronger binding; sequences stand for … in GC…GCGATTGACAGCGTAGAATGAAGG
The method, then:
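Protein-binding microarray (Agilent 4x180K custom design, double-stranded 60-nt probes: 5' GC cap, 34-nt variable region, 24-nt constant primer region; full probe sequence given). Purified or IVT nuclear receptor:RXRα heterodimers (3:1 NR:RXRα, mostly 270:90 nM) or homodimers were incubated for 1 h in PBS with 2% milk and no ligand, then detected with Alexa488 antibodies. Fluorescence from o1-orientation probes (~5 replicates averaged) was converted to z-scores against 500 random hg19 background probes. Variable regions are seed direct-repeat (DR0–DR5) sites, all their single-nucleotide variants and half-site ablations.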
As to CGAACTAGGTCAGAACAGGATAGTGAAGGATGAT, the PBM binding z-score stood at 0.322.

In the case of GCGACTCGGGCATCAGCAGGTTACCATAACTTAA, the PBM binding z-score is -0.42.

Consider TCATATAGGTAAACACGTGAAAGTCCGTAAGTTA, for which the PBM binding z-score was 0.885.

With GTACCAAGGTGAGTAGGTCGTTGATGAGTAGGCG, the PBM binding z-score was 0.177.

In turn, AGAATGAGGTTAAGATCAGGGCAACAGAATACAT had a PBM binding z-score of 2.23.

In turn, ATCACTAGGTAAAGTTCAGTGAAAGATCGATAGA registered a PBM binding z-score of 1.21.

TCTTGTAGATCAATCAGGTTAAGAAAGCCTGAGT showed a PBM binding z-score of 1.

Consider ATCTCTAGGTATGACTCAGTTCAGTGAAGAACGC, for which the PBM binding z-score amounted to 1.01.

In the case of GCGACTGGGGCATCAACAGGTTACCATAACTTAA, the PBM binding z-score came to 0.0297.

Turning to ATCGAAAGGTCGAAGGTGAGTATACCCACCCGAA, the PBM binding z-score is 2.91.

For the sequence CAGCCTAGGGCAGGGCCAGTATAGGAGGAACGTT, the PBM binding z-score is -0.885.

Consider CCGAGTAGGTTTTGGGGCATTCAGGCAACGGTGA, for which the PBM binding z-score was -0.239.

Regarding TTACCAAGGTGAGCTGAGGTCGTTGAGCCAACTC, the PBM binding z-score was determined as 4.29.

For the sequence CTTTACGGGTCACTCCAGGTTATAGCATCGGAGT, the PBM binding z-score worked out at 4.46.

CCTAACGGGTCACTGACAGGTTATAGCATTTGGA came in with a PBM binding z-score of 3.21.

As for CAAACTAGGTCACAGAGGTAAAAGTCCGTGCGTA, the PBM binding z-score was found to be 4.96.

For TAGCCTAGGTCATGTGGGCCAGTATAGTGTCGGC, the PBM binding z-score amounted to 2.62.

Regarding ACTAGCAGGCCACGGGTCACTCAAGATTAGTCCG, the PBM binding z-score was 1.2.

Regarding TCGATTAGGTTAGGGGCATTCAGAATGGCGTCGA, the PBM binding z-score came to 0.781.

As to CGTCCAAGGTCAAAGCTCAGTGAAGAGATGACGG, the PBM binding z-score amounted to 3.77.

For AGAATGAGGTTAAGATCAGGGAAACAGAATACAT, the PBM binding z-score is 1.19.

On to CGAACTAGGCCATCCAGGACAGTGAATACATTGA, for which the PBM binding z-score was 0.0871.

In turn, CCTCGTTGGTCAAGGTCACACACGCTATAGGTAC returned a PBM binding z-score of 3.93.

For the sequence GCTCGGAGGACAAGGTCAGACCTTTGTCCGTAGA, the PBM binding z-score was found to be 1.97.

GGAATGAGGGCAAAGTTGATAGCATCTGTCGACG returned a PBM binding z-score of 1.82.

The sequence CCTACTGGGCCAAAGGTCATCGATTCCAATGCTC returned a PBM binding z-score of 4.53.

GGAACGCGGGCAAGTTGATAGCAGAGTTTGATGG: the PBM binding z-score is -0.834.

On to CATATAGGGTCAGCTAGGCCAGAGTAGGGACGGC, for which the PBM binding z-score amounted to 3.7.

Sequence GCTTACGGGTCAAAGGTTTTAGCATGAATAGAAT gave a PBM binding z-score of 4.08.

The sequence TCAGACAGGGGAAGGTAACTCAGGTACGCAGTCG displayed a PBM binding z-score of 0.795.

TCTTGTTGATCAAGCAGGTTAAGAAAGCCTGAGT displayed a PBM binding z-score of 0.244.

For CCGACTGGGGCAAAGGTTAACATACTCAGTACGA, the PBM binding z-score was 2.2.

ATCTCTAGGTAAAAGTTAAGTGAATCCCGAGGAT came in with a PBM binding z-score of -0.0664.

ATATGTAGGTTATCGGGTGATTCAGTTTGCGCAT showed a PBM binding z-score of 1.77.

Consider CAGCCTTGGTCAGGGCCAGTATAGGAGGAACGTT, for which the PBM binding z-score was -0.707.

GCATATAGGTAATCCAAGGTGAAAGTCCGATTGT returned a PBM binding z-score of 0.373.

TCTTGTAGATCAACCAGGTTAAGAAAGCCTGAGT gave a PBM binding z-score of 1.04.

For CCAGTCAGGTGAGAAGGTAACTCAGCCTCGATTA, the PBM binding z-score is -0.296.

Turning to GCGACTGGGGCAAACCAGGTTACCATAAGGTTGG, the PBM binding z-score was determined as 0.416.

For the sequence TCTTGTAGAACAATAGAGGTTAAGAAAGTGCGCT, the PBM binding z-score was 1.65.

Source of the values: the supplement of paper PMC6555819.
